Measurements reported in PubChem BioAssay (NCI).
The panel holds about 79,000 compounds, 15% with a hit somewhere; the sample as a whole holds those more often. The source made the active and inactive calls. No stated cut-off is given here; in the data, active means growth inhibition above about 70%; inactive means the rest.

What was measured:
[1] = NCI Yeast Anticancer Drug Screen. Data for the rad52 strain (AID 147);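 further: 0% = growth of vehicle-treated control cultures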; settings: S. cerevisiae rad52 mutant growth inhibition, hits give high values
Method in brief: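 Here a repair-compromised yeast strain receives each compound; its growth is then quantified and normalised to vehicle-only controls.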

[2] = NCI Yeast Anticancer Drug Screen. Data for the wt1 strain (AID 149);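 further: 0% = growth of vehicle-treated wt1 cultures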; settings: S. cerevisiae wt1 strain (SPY 50644) growth inhibition, hits give high values
Method in brief: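 Growth inhibition read against vehicle controls after compound exposure of the wt1 yeast strain.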

[3] = NCI Yeast Anticancer Drug Screen. Data for the rad50EPP+ strain (AID 151);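 further: 0% = growth of vehicle-treated control cultures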; settings: S. cerevisiae rad50 mutant strain, hits give high values
Method in brief: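 Read-out is yeast growth inhibition relative to vehicle; cells used were the rad50EPP+ strain.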

[4] = NCI Yeast Anticancer Drug Screen. Data for the mgt1 strain (AID 153); settings: S. cerevisiae mgt1 mutant growth inhibition, hits give high values
Method in brief: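 Measured: inhibition of mgt1 yeast growth by compound, normalized to vehicle-treated cultures.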

[5] = NCI Yeast Anticancer Drug Screen. Data for the rad50 strain (AID 155);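 further: 0% = growth of vehicle-only cultures of the same strain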; settings: S. cerevisiae rad50 strain growth inhibition, hits give high values
Method in brief: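 Readout: growth inhibition relative to vehicle-treated cultures. Compound exposure was carried out in a genetically defined yeast strain deficient in DNA damage repair.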

[6] = NCI Yeast Anticancer Drug Screen. Data for the mec2-1 strain (AID 157); settings: S. cerevisiae mec2-1 strain, hits give high values
Method in brief: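 Using mec2-1 yeast: add compound, measure growth, express inhibition versus vehicle-treated cultures.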

[7] = NCI Yeast Anticancer Drug Screen. Data for the rad14 strain (AID 159);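 further: 0% = growth of vehicle-treated control cultures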; settings: S. cerevisiae rad14 strain growth inhibition, hits give high values
Method in brief: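 Growth inhibition vs vehicle controls; genetically altered yeast strain (DNA damage repair defect) treated with test compounds.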

[8] = NCI Yeast Anticancer Drug Screen. Data for the sgs1 mgt1 strain (AID 161);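 further: 0% = growth of cultures given vehicle only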; settings: S. cerevisiae sgs1 mgt1 strain, hits give high values
Method in brief: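 Yeast cells carrying a defined DNA-repair defect were exposed to test compounds. Growth inhibition was measured relative to vehicle-treated controls.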

[9] = NCI Yeast Anticancer Drug Screen. Data for the CLN2oe strain (AID 163);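 further: 0% = growth of vehicle-only control cultures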; settings: S. cerevisiae CLN2oe strain, hits give high values
Method in brief: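 Whole-cell yeast growth assay. A strain engineered for altered cell-cycle control received compound, and inhibition relative to vehicle-treated cultures was recorded.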

[10] = NCI Yeast Anticancer Drug Screen. Data for the cln2 rad14 strain (AID 165);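 further: 0% = growth equal to vehicle treated cultures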; settings: S. cerevisiae cln2 rad14 strain, hits give high values
Method in brief: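 Yeast strain cln2 rad14, bearing defects in cell cycle control and DNA repair, serves as the test system; values reflect growth inhibition compared with vehicle.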

[11] = NCI Yeast Anticancer Drug Screen. Data for the bub3 strain (AID 167); settings: S. cerevisiae bub3 mutant strain, hits give high values
Method in brief: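 Readout: yeast growth inhibition, expressed relative to vehicle-only wells. The test organism is a mutant strain from a panel with lesions in DNA repair or checkpoint genes.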

[12] = NCI Yeast Anticancer Drug Screen. Data for the wt2 strain (AID 169);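 further: 0% = growth of vehicle-treated yeast cultures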; settings: S. cerevisiae wt2 strain growth inhibition, hits give high values
Method in brief: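 Treated yeast vs. vehicle-treated yeast: growth inhibition determined.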

[13] = NCI Yeast Anticancer Drug Screen. Data for the mlh1 strain (AID 171);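 further: 0% = growth of vehicle-treated control cultures of the same strain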; settings: S. cerevisiae mlh1 strain growth inhibition, hits give high values
Method in brief: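 A yeast strain with a defined genetic lesion serves as the test organism. Cultures receive compound or vehicle, and growth is measured.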

[14] = NCI Yeast Anticancer Drug Screen. Data for the sgs1 strain (AID 173);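 further: 0% = growth of vehicle-only control cultures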; settings: S. cerevisiae sgs1 mutant, hits give high values
Method in brief: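 A genetically defined yeast mutant is incubated with the test compound, and its growth is compared to that of the same strain given vehicle.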

[15] = NCI Yeast Anticancer Drug Screen. Data for the mlh1 rad18 strain (AID 175); settings: S. cerevisiae mlh1 rad18 strain growth inhibition, hits give high values
Method in brief: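 Steps: expose repair-defective yeast to compound; measure growth; express inhibition against vehicle-treated controls.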

[16] = NCI Yeast Anticancer Drug Screen. Data for the rad18 strain (AID 177); settings: S. cerevisiae rad18 mutant growth inhibition, hits give high values
Method in brief: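 Measured value is growth inhibition of a yeast strain bearing a DNA repair alteration, referenced to vehicle-treated cells.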

[17] = at 5.0 µM (retest, dose inferred, filed as 0.5)
[18] = at 50.0 µM (retest, dose inferred, filed as 5.0)

Measured: growth inhibition

O=C(CNS(=O)(=O)Cc1ccccc1)NNc1ccccc1
inactive: [1]; at 1.2 µM -1% | [1]; at 3.7 µM 2% | [1]; at 11.0 µM 12% | [1]; at 33.0 µM 35% | [1]; at 100.0 µM 44% | [2]; at 1.2 µM -1% | [2]; at 3.7 µM 5% | [2]; at 11.0 µM 4% | [2]; at 33.0 µM 23% | [2]; at 100.0 µM 36% | [3]; at 1.2 µM 2% | [3]; at 3.7 µM 4% | [3]; at 11.0 µM 22% | [3]; at 33.0 µM 43% | [3]; at 100.0 µM 58% | [4]; at 1.2 µM -1% | [4]; at 3.7 µM 12% | [4]; at 11.0 µM 14% | [4]; at 33.0 µM 16% | [4]; at 100.0 µM 16% | [5]; at 1.2 µM 2% | [5]; at 3.7 µM 4% | [5]; [17] 13% | [5]; at 11.0 µM 9% | [5]; at 33.0 µM 17% | [5]; [18] 64% | [5]; at 100.0 µM 24% | [6]; at 1.2 µM -1% | [6]; at 3.7 µM 0% | [6]; [17] -3% | [6]; at 11.0 µM 7% | [6]; at 33.0 µM 14% | [6]; [18] 9% | [6]; at 50.0 µM 62.5% | [6]; at 100.0 µM 16% | [7]; at 1.2 µM 0% | [7]; at 3.7 µM 3% | [7]; at 11.0 µM 6% | [7]; at 33.0 µM 13% | [7]; at 100.0 µM 20% | [8]; [17] 28% | [8]; at 50.0 µM 63.6% | [9]; at 1.2 µM 5% | [9]; at 3.7 µM 5% | [9]; at 11.0 µM 24% | [9]; at 33.0 µM 39% | [9]; at 100.0 µM 39% | [10]; [17] 8% | [10]; [18] 33% | [10]; at 50.0 µM 60% | [11]; at 1.2 µM 1% | [11]; at 3.7 µM 0% | [11]; [17] 5% | [11]; at 11.0 µM 2% | [11]; at 33.0 µM 8% | [11]; [18] 29% | [11]; at 50.0 µM 69.3% | [11]; at 100.0 µM 10% | [12]; at 1.2 µM 1% | [12]; at 3.7 µM 2% | [12]; at 11.0 µM 11% | [12]; at 33.0 µM 30% | [12]; at 100.0 µM 38% | [13]; at 1.2 µM -4% | [13]; at 3.7 µM 0% | [13]; at 11.0 µM 5% | [13]; at 33.0 µM 16% | [13]; at 100.0 µM 24% | [14]; at 1.2 µM -1% | [14]; at 3.7 µM -1% | [14]; at 11.0 µM 8% | [14]; at 33.0 µM 36% | [14]; at 100.0 µM 54% | [15]; at 50.0 µM 40.1% | [16]; at 1.2 µM 4% | [16]; at 3.7 µM 5% | [16]; at 11.0 µM 23% | [16]; at 33.0 µM 63%
active: [5]; at 50.0 µM 75.8% | [8]; [18] 71% | [15]; [17] 71% | [15]; [18] 90% | [16]; at 100.0 µM 83%

Cc1cc(C)c(N2C(=O)CC(Sc3ccccc3N)C2=O)c(C)c1 (stereo not drawn)
active: [8]; [18] 91% | [10]; [18] 76% | [11]; [18] 91%
inactive: [1]; at 1.2 µM -27% | [1]; at 3.7 µM -20% | [1]; at 11.0 µM -31% | [1]; at 33.0 µM -14% | [1]; at 100.0 µM -22% | [2]; at 1.2 µM -53% | [2]; at 3.7 µM -52% | [2]; at 11.0 µM -58% | [2]; at 33.0 µM -62% | [2]; at 100.0 µM -45% | [3]; at 1.2 µM -15% | [3]; at 3.7 µM -13% | [3]; at 11.0 µM -16% | [3]; at 33.0 µM -11% | [3]; at 100.0 µM 1% | [4]; at 1.2 µM -57% | [4]; at 3.7 µM -57% | [4]; at 11.0 µM -57% | [4]; at 33.0 µM -38% | [4]; at 100.0 µM -21% | [5]; at 1.2 µM -34% | [5]; at 3.7 µM -30% | [5]; [17] 37% | [5]; at 11.0 µM -33% | [5]; at 33.0 µM -42% | [5]; [18] 41% | [5]; at 50.0 µM 30.1% | [5]; at 100.0 µM -27% | [6]; at 1.2 µM -42% | [6]; at 3.7 µM -44% | [6]; [17] 45% | [6]; at 11.0 µM -45% | [6]; at 33.0 µM -36% | [6]; [18] 48% | [6]; at 50.0 µM 48.5% | [6]; at 100.0 µM -24% | [7]; at 1.2 µM -59% | [7]; at 3.7 µM -53% | [7]; at 11.0 µM -53% | [7]; at 33.0 µM -56% | [7]; at 100.0 µM -45% | [8]; [17] 0% | [8]; at 50.0 µM 42.9% | [9]; at 1.2 µM -16% | [9]; at 3.7 µM -11% | [9]; at 11.0 µM -2% | [9]; at 33.0 µM 14% | [9]; at 100.0 µM -2% | [10]; [17] 34% | [10]; at 50.0 µM 6.4% | [11]; at 1.2 µM -48% | [11]; at 3.7 µM -43% | [11]; [17] -26% | [11]; at 11.0 µM -51% | [11]; at 33.0 µM -48% | [11]; at 50.0 µM 51.6% | [11]; at 100.0 µM -51%
